PubChem BioAssay AID2253 (Southern Research Specialized Biocontainment Screening …, 2010)
The campaign covered roughly 2,200 compounds. About 1,300 (59%) were called active. How the calls were made is not given here. So high a share suggests a set chosen from earlier hits. Only a sample is shown. Results with a measured potency or affinity are listed apart.

assay: THP-1 cell cytotoxicity, dose response, cytotoxicity control for Salmonella PhoP regulon inhibitors, S. typhimurium screen hits (AID 2253); conditions: THP-1 viability, CellTiter-Glo luminescence, 72 h; series mostly up to 50 µM; viability: at the top concentration

SMILES	viability
C=CCSC1=Nc2sccc2C2=NC(=O)CN12	94.6% (inactive)
O=C(CN1CCCCC1)Nc1cccc2c1OCO2	99% (inactive)
NC(=O)c1oc2ccccc2c1NC(=O)CN1CCCCC1	90.4% (inactive)
O=c1[nH]c2cc3c(cc2cc1CN(CCc1ccccc1)Cc1nnnn1CC1CCCO1)OCO3 (stereo not drawn)	85.9% (inactive)
CC(C)CNC(=S)NC1CCCC1	91.8% (inactive)
O=C(CN1CCC(NC(=O)c2cccc(F)c2)CC1)NCc1ccccc1F	101% (inactive)
CN(C)CCNC(=O)c1ccc(COCC(F)(F)F)cc1	116% (inactive)
Cc1cc([N+](=O)[O-])ccc1NC(=O)Cc1ccc(F)cc1	91.8% (inactive)
Cn1c(SCC(=O)NC(=O)c2cccc([N+](=O)[O-])c2)nnc1-c1ccc(F)cc1	102% (inactive)
COc1ccc(/C=C/C(=O)O)cc1COc1cccc(C)c1	89.3% (inactive)
O=C(NCC(=O)N(c1cccnc1)C(C(=O)NCc1ccco1)c1ccccc1)c1ccco1 (stereo not drawn)	96.2% (inactive)
COC(=O)c1ccccc1NC(=O)CS(=O)(=O)Cc1nc(-c2ccc(C)cc2)oc1C	80.8% (inactive)
COc1ccc(-c2nnn(CC(=O)N(Cc3ccco3)C(C(=O)NCC3CCCO3)c3ccco3)n2)cc1 (stereo not drawn)	87% (inactive)
CSCC[C@H](NC(=O)Nc1ccc(C)cc1)C(=O)O	97.3% (inactive)
C=C(C)C1Cc2cc3ccc(=O)oc3cc2O1 (stereo not drawn)	80.7% [at 12.5 µM] (inactive)
CCOC(=O)N1CCC(NC(=O)CCC(=O)c2ccccc2)CC1	94.4% (inactive)
Cc1cccnc1NC(=O)CCCN1C(=O)c2ccccc2C1=O	95.8% (inactive)
COc1ccc(-c2nnc(SCCC(=O)O)n2-c2ccccc2)cc1	92.9% (inactive)
Cc1cccc(C)c1NC(=O)CSc1nnc(NC(=O)CN2CCOCC2)s1	87.5% (inactive)
CCCOc1ccc(C(=O)NC(=S)N2CCN(c3cc4c(cc3F)c(=O)c(C(=O)O)cn4CC)CC2)cc1	89% (inactive)
c1ccc2oc(SCc3cn4ccccc4n3)nc2c1	85.5% (inactive)
Nc1nnc(Sc2ccc(Cl)cc2[N+](=O)[O-])s1	103% (inactive)
NC(=O)c1cnn(Cc2ccc(Cl)cc2)c1N	95.4% (inactive)
CC(=O)Cn1cnc2sc(-c3ccccc3)cc2c1=O	95.9% (inactive)
Nc1ccc(S(=O)(=O)Nc2ccc(Cl)nn2)cc1	89.7% (inactive)

SMILES	viability
Cc1nc2cc(NC(=O)N3CCN(c4ccccn4)CC3)ccc2o1	84.4% (inactive)
Cc1ccc(C(=O)C2COC(=O)C2)cc1 (stereo not drawn)	98.3% (inactive)
COc1cccc(NC(=O)CNC(=O)c2cccs2)c1	92.6% (inactive)
Cc1cc2nn(-c3ccccc3)nc2cc1NC(=O)c1cccs1	95% (inactive)
O=S(=O)(c1ccc(S(=O)(=O)N2CCN(C/C=C/c3ccccc3)CC2)cc1)N1CCCC1	83.2% (inactive)
COCCNC(=O)CSCc1c(F)cccc1Cl	94.2% (inactive)
Cc1nc2c(Cl)cccc2c2c1CC(CBr)O2 (stereo not drawn)	83.2% (inactive)
CN(C)CCNc1nc(-c2ccccc2)nnc1C(F)(F)F	98.1% (inactive)
Cc1cccc(C=Nc2ccc3c(c2)oc2ccccc23)c1O	100% (inactive)
CCNC(=S)NNC(=O)c1ccc(OC(F)F)cc1	84% [at 25 µM] (inactive)
Nc1nc(C2CCCCC2)cs1	91.3% (inactive)
COc1ccc(C2=Nc3cccc4cccc(c34)N2)cc1	107% (inactive)
O=S(=O)(NC1=NCCCCC1)c1cccs1	96.8% (inactive)
C=CCOc1ccc(CNc2nn[nH]n2)cc1	91.5% (inactive)
OCCN(Cc1ccccc1)Cc1ccc(Cl)cc1	86.6% (inactive)
CN(C)S(=O)(=O)Nc1ccc(C(=O)O)cc1	85.3% (inactive)
CC1CC(C)CN(CCCNC(=O)C2CCC(=O)N2C2CCCC2)C1 (stereo not drawn)	98.3% (inactive)
CCOCC(=O)Nc1ccc(F)c(F)c1	94.5% (inactive)
O=C(Cn1ncc2c(=O)oc3ccccc3c21)N1CCN(c2ccccn2)CC1	101% (inactive)
Cc1ccccc1C(=O)N(C)Cc1ccccc1	93.6% (inactive)
CCOC(=O)c1ccc(N2CCN(c3ccc(F)cc3)CC2)c(NC(=O)Nc2cccc(OC)c2)c1	94% (inactive)
Cc1ccc2occ(/C=N/O)c(=O)c2c1	85% (inactive)
O=C(O)C1CCCN1S(=O)(=O)c1ccc2[nH]c(=O)c(=O)[nH]c2c1 (stereo not drawn)	99.7% (inactive)
O=C(CSc1nnc2n(C3CCCCC3)c(=O)c3ccccc3n12)OC1CCCCC1	92.5% (inactive)
Cc1ccc(S(=O)(=O)NC2=NCN(CCOC(=O)c3ccc([N+](=O)[O-])cc3)CN2)cc1	103% (inactive)

SMILES	viability
Cc1ccc(C(=O)NCC(=O)NCC(=O)OCC(=O)c2ccc([N+](=O)[O-])cc2)cc1	90.7% (inactive)
N#Cc1c(N)nc(SCC(=O)NC2CCCCC2)c(C#N)c1-c1ccc(Cl)cc1	90.8% (inactive)
Nc1ncncc1-c1ccc(Cl)cc1	86.4% (inactive)
CCn1cc(C(=O)O)c(=O)c2cc(F)c(N3CCN(C(=S)NC(=O)c4cccc(C)c4)CC3)cc21	110% (inactive)
CN1/C(=C/C=N/NC(=O)c2ccc([N+](=O)[O-])cc2)C(C)(C)c2ccccc21	97.2% (inactive)
Clc1ccc(OCCn2ccnc2)c(Br)c1	80.3% (inactive)
O=C(COc1ccc(Br)cc1Cl)NC(=O)NCc1ccccc1	88.9% (inactive)
COc1cc(C)ccc1OCCCOc1ccccc1Br	92.4% (inactive)
CC(C)Oc1cccc(C(=O)NC(=S)Nc2ccccc2)c1	102% (inactive)
Cc1cc(C)c(NC(=S)NC(=O)c2ccc(-c3ccccc3)cc2)c(C)c1	101% (inactive)
Cn1cc(-c2nnnn2-c2cccc(C(F)(F)F)c2)c(C(F)(F)F)n1	91.9% (inactive)
Nc1cc(=O)[nH]c(=S)n1-c1cccc(C(F)(F)F)c1	92.3% (inactive)
Cc1ccc(/C=C/c2nnc(-c3ccc(C)cc3)o2)cc1	89.6% (inactive)
COc1ccc(OC)c(NC(=O)c2ccccc2NS(=O)(=O)c2cccc3cccnc23)c1	86.2% (inactive)
O=C(CSc1ncn[nH]1)Nc1cccc2ccccc12	94.5% (inactive)
COc1ccc(CCN2CC3=C(C2=O)C(c2ccccc2)NC(=O)N3C)cc1OC (stereo not drawn)	94.7% (inactive)
Cc1ccc(C(=O)COC(=O)CNS(=O)(=O)c2ccccc2)cc1[N+](=O)[O-]	86.3% [at 12.5 µM] (inactive)
O=C(Cc1ccc(Cl)cc1)NNS(=O)(=O)c1ccc([N+](=O)[O-])cc1	106% (inactive)
O=C(N[C@H](CO)[C@H](O)c1ccc([N+](=O)[O-])cc1)C(Cl)Cl	103% (inactive)
COc1ccc2nc(-c3ccccc3)cc(OC)c2c1	86.2% (inactive)
Cc1nc2ccccc2c(=O)n1/N=C/c1ccc(N(C)C)cc1	99.1% (inactive)
Cc1ccc(-c2n[nH]c(=S)n2/N=C/c2cc3c(cc2[N+](=O)[O-])OCO3)cc1	80.4% (inactive)
CN(C)c1ccc(/C=N/c2cc(-c3ccccc3)nn2-c2ccccc2)cc1	81.5% (inactive)
